Source: PubChem BioAssay AID2726 (Broad Institute, 2010)
Some of the results follow. Unmarked numbers belong to inactive results.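 The calls were made as follows: active = every replicate shows growth inhibition above 50%; inconclusive = at least half, but not all, replicates pass that cutoff; inactive = fewer than half of replicates pass it.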

Assay: Vibrio harveyi growth inhibition, confirmation, counter-screen for AI-2 quorum sensing project, JMH597 strain, OD600 absorbance (AID 2726)
Conditions: 9 h, at 7.5 µM, hits give high values, lacks LuxN and CqsS sensors

SMILES | growth inhibition [%]
Cc1ccc(NC(=O)C2CC2c2ccccc2)cc1 (stereo not given) | -14.1
Cc1cccc(CSc2ccc(-c3cccs3)nn2)c1 | 18.7
O=C(COc1ncnc2ccccc12)NC(=O)NCc1ccccc1 | 17.5
Cc1ccsc1C(=O)OCC(=O)c1cc2ccccc2o1 | 32.2
Cc1nn(CC(=O)Nc2ccc(F)cc2)c(=O)c2ccccc12 | 2.73
O=C(/C=C/c1ccc2c(c1)OCO2)NCc1ccc(F)cc1 | 4.99
CN(Cc1cnccn1)C(=O)c1cc(COc2cccc(C(F)(F)F)c2)on1 | 4.24
Cc1ccccc1C(=O)Nc1ccc(N2CCCCCC2)cc1 | 25.5
COc1ccc(/C(N)=N/OC(=O)Cc2ccccc2)cc1 | 15.4
CC(C)(C)c1ccc(OC2=CS(=O)(=O)c3ccccc32)cc1 | 31.5
O=C(c1cc(-c2cccc(O)c2)on1)N1CCc2ccccc2C1 | 14.2
Cc1cc(CN(C)C(=O)c2cc(COc3ccc(C)c(C)c3)on2)n[nH]1 | 25.5
O=C(/C=C/c1ccc2c(c1)OCCO2)c1ccc(O)cc1 | 2.39
CCOc1ccc(/C=N/NC(N)=S)cc1 | 8.81
Cc1ccc(Cc2nc(-c3cccc(C)c3)no2)cc1 | 30.5
